# According to PubChem BioAssay (NCI):
# This is part of a sample that, as a whole, favours compounds with a hit. Of some 83,000 tested, about 20% had one in any assay.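 In brief: 96-well plates, 48 h treatment, single concentration, percent growth endpoint.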 Values without a mark were called inactive. Activity calls are given as the source filed them. The calls were made as follows: active = growth percent below 10; inactive = the rest.
# Test system: MDA-MB-468 breast
# Experiment: NCI-60 one-dose screen, 48 h (100 = growth as untreated, 0 = no growth, -100 = all killed)
# Details: 10 µM unless noted
row,SMILES,growth
1,Cn1cc(-c2nc(-c3c[nH]c4ncccc34)cs2)c2ccccc21,-19% (active)
2,CCCCCCCCCCCC(=O)OC(C)C(=O)NCCCC (configuration not stated),105%
3,COc1cc(Cc2cc(-c3ccccc3)nn(Cc3ccccc3)c2=O)cc(OC)c1OC,28.4%
4,C(=N\Nc1nnc2n1N=C(c1ccccc1)CS2)/c1ccc(OCc2ccccc2)cc1,88.9%
5,OC(c1ccccc1)C(NC(Cc1ccccc1)c1ccccc1)c1ccccc1 (configuration not stated),89.3%
6,COc1ccc(-c2nc(N/N=C/c3cccc(O)c3)nc(N3CCOCC3)c2C#N)cc1,87.1%
7,COc1ccccc1N1CCN(C2=CC(=O)C(C)=C(C)C2=O)CC1,85.8%
8,CC(=O)Nc1ccc2c(c1)Cc1cc(F)ccc1-2,101%
9,O=C(/C=C/c1ccccc1)C(Br)C(Br)c1ccccc1 (configuration not stated),-38.1% (active)
10,Nc1nc(SN=Nc2ccc(S(N)(=O)=O)cc2)c2[nH]cnc2n1,-9.35% (active)
11,COC(=O)N[C@H]1CCc2cc(OC)c(OC)c(OC)c2-c2ccc(SC)c(=O)cc21,-32% (active)
12,CCN(CC)CCNc1ccc(C)c2sc3cc(C)ccc3c(=O)c12,66.5%
